# Test results: the supplement of paper PMC4466140
# Columns and labels:
# Assay in all cases: SPOT peptide array binding signal intensity (averaged, normalized) (arbitrary units (background-subtracted, floor 0; scale differs between SH3 domains)); higher = stronger binding of the SH3 domain to the peptide
# CaNbp2 = molecular target: CaNbp2
# Method in brief: (§1)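 GST-fused SH3 domains from four yeast species were expressed in E. coli BL21(DE3), purified on glutathione Sepharose and incubated at 10 μg/ml overnight at 4°C in TBS-based blocking buffer on cellulose membranes carrying synthetic 15-mer peptides, with cysteines replaced by serines. Bound protein was detected with anti-GST antibody, an HRP anti-mouse secondary and luminol, then imaged and quantified with Genespotter. Binding signal is the normalized, background-subtracted spot intensity averaged over replicates, in arbitrary units that differ between domains.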
# CaRvs167 = molecular target: CaRvs167
# Method in brief: as §1
# CaRvs167-3 = molecular target: CaRvs167-3
# Method in brief: as §1
# CaSho1 = molecular target: CaSho1
# Method in brief: as §1
# CaSla1-D1-D2 = molecular target: CaSla1-D1-D2
# Method in brief: as §1
# CaSla1-D3 = molecular target: CaSla1-D3
# Method in brief: as §1
# ScAbp1 = molecular target: ScAbp1
# Method in brief: as §1
# ScBbc1 = molecular target: ScBbc1
# Method in brief: as §1
# ScBem1-D1 = molecular target: ScBem1-D1
# Method in brief: as §1
# ScBzz1-D1 = molecular target: ScBzz1-D1
# Method in brief: as §1
# ScBzz1-D2 = molecular target: ScBzz1-D2
# Method in brief: as §1
# ScCyk3 = molecular target: ScCyk3
# Method in brief: as §1
# ScFus1 = molecular target: ScFus1
# Method in brief: as §1
# ScHof1 = molecular target: ScHof1
# Method in brief: as §1
# ScHse1 = molecular target: ScHse1
# Method in brief: as §1
# ScLsb1 = molecular target: ScLsb1
# Method in brief: as §1
# ScLsb2 = molecular target: ScLsb2
# Method in brief: as §1
# ScLsb3 = molecular target: ScLsb3
# Method in brief: as §1
# ScLsb4 = molecular target: ScLsb4
# Method in brief: as §1
# ScMyo3 = molecular target: ScMyo3
# Method in brief: as §1
# ScMyo5 = molecular target: ScMyo5
# Method in brief: as §1
# ScNbp2 = molecular target: ScNbp2
# Method in brief: as §1
# ScPex13 = molecular target: ScPex13
# Method in brief: as §1
# ScRvs167 = molecular target: ScRvs167
# Method in brief: as §1
# ScSho1 = molecular target: ScSho1
# Method in brief: as §1
# ScSla1-D1-D2 = molecular target: ScSla1-D1-D2
# Method in brief: as §1
# ScSla1-D3 = molecular target: ScSla1-D3
# Method in brief: as §1
# SpAbp1-D1 = molecular target: SpAbp1-D1
# Method in brief: as §1
# SpBbc1 = molecular target: SpBbc1
# Method in brief: as §1
# SpBzz1-D1 = molecular target: SpBzz1-D1
# Method in brief: as §1
# SpBzz1-D2 = molecular target: SpBzz1-D2
# Method in brief: as §1
# SpCyk3 = molecular target: SpCyk3
# Method in brief: as §1
# SpHof1 = molecular target: SpHof1
# Method in brief: as §1
# SpHof1-2 = molecular target: SpHof1-2
# Method in brief: as §1
# SpHof1-3 = molecular target: SpHof1-3
# Method in brief: as §1
# SpHse1 = molecular target: SpHse1
# Method in brief: as §1
# SpLsb1 = molecular target: SpLsb1
# Method in brief: as §1
# SpLsb4 = molecular target: SpLsb4
# Method in brief: as §1
# SpMyo1 = molecular target: SpMyo1
# Method in brief: as §1
# SpNbp2 = molecular target: SpNbp2
# Method in brief: as §1
# SpPex13 = molecular target: SpPex13
# Method in brief: as §1
# SpRvs167 = molecular target: SpRvs167
# Method in brief: as §1
# SpSla1-D1-D2 = molecular target: SpSla1-D1-D2
# Method in brief: as §1
# SpSla1-D3 = molecular target: SpSla1-D3
# Method in brief: as §1
# AgAbp1 = molecular target: AgAbp1
# Method in brief: as §1
# AgBbc1 = molecular target: AgBbc1
# Method in brief: as §1
# AgBem1-D1 = molecular target: AgBem1-D1
# Method in brief: as §1
# AgBzz1-D1 = molecular target: AgBzz1-D1
# Method in brief: as §1
# AgBzz1-D2 = molecular target: AgBzz1-D2
# Method in brief: as §1
# AgCyk3 = molecular target: AgCyk3
# Method in brief: as §1
# AgFus1 = molecular target: AgFus1
# Method in brief: as §1
# AgHof1 = molecular target: AgHof1
# Method in brief: as §1
# AgHse1 = molecular target: AgHse1
# Method in brief: as §1
# AgLsb1 = molecular target: AgLsb1
# Method in brief: as §1
# AgLsb4 = molecular target: AgLsb4
# Method in brief: as §1
# AgMyo5 = molecular target: AgMyo5
# Method in brief: as §1
# AgNbp2 = molecular target: AgNbp2
# Method in brief: as §1
# AgRvs167 = molecular target: AgRvs167
# Method in brief: as §1
# AgSho1 = molecular target: AgSho1
# Method in brief: as §1
# AgSla1-D1-D2 = molecular target: AgSla1-D1-D2
# Method in brief: as §1
# AgSla1-D3 = molecular target: AgSla1-D3
# Method in brief: as §1
# CaAbp1-D1 = molecular target: CaAbp1-D1
# Method in brief: as §1
# CaAbp1-D2 = molecular target: CaAbp1-D2
# Method in brief: as §1
# CaBbc1 = molecular target: CaBbc1
# Method in brief: as §1
# CaBem1-D1 = molecular target: CaBem1-D1
# Method in brief: as §1
# CaBzz1-D1 = molecular target: CaBzz1-D1
# Method in brief: as §1
# CaBzz1-D2 = molecular target: CaBzz1-D2
# Method in brief: as §1
# CaCyk3 = molecular target: CaCyk3
# Method in brief: as §1
# CaFus1 = molecular target: CaFus1
# Method in brief: as §1
# CaHof1 = molecular target: CaHof1
# Method in brief: as §1
# CaHse1 = molecular target: CaHse1
# Method in brief: as §1
# CaLsb1 = molecular target: CaLsb1
# Method in brief: as §1
# CaLsb4 = molecular target: CaLsb4
# Method in brief: as §1
# CaMyo5 = molecular target: CaMyo5
# Method in brief: as §1
binder,measurement,setting,value
TKFRISLGLPVGAIM,SPOT peptide array binding signal intensity,CaNbp2,498
same,SPOT peptide array binding signal intensity,CaRvs167,245
same,SPOT peptide array binding signal intensity,CaRvs167-3,2240
same,SPOT peptide array binding signal intensity,CaSho1,1360
same,SPOT peptide array binding signal intensity,CaSla1-D1-D2,126
same,SPOT peptide array binding signal intensity,CaSla1-D3,602
same,SPOT peptide array binding signal intensity,ScAbp1,13
same,SPOT peptide array binding signal intensity,ScBbc1,17
same,SPOT peptide array binding signal intensity,ScBem1-D1,66
same,SPOT peptide array binding signal intensity,ScBzz1-D1,95
same,SPOT peptide array binding signal intensity,ScBzz1-D2,392
same,SPOT peptide array binding signal intensity,ScCyk3,292
same,SPOT peptide array binding signal intensity,ScFus1,2830
same,SPOT peptide array binding signal intensity,ScHof1,2.5
same,SPOT peptide array binding signal intensity,ScHse1,1460
same,SPOT peptide array binding signal intensity,ScLsb1,19.8
same,SPOT peptide array binding signal intensity,ScLsb2,30
same,SPOT peptide array binding signal intensity,ScLsb3,329
same,SPOT peptide array binding signal intensity,ScLsb4,72
same,SPOT peptide array binding signal intensity,ScMyo3,4
same,SPOT peptide array binding signal intensity,ScMyo5,12
same,SPOT peptide array binding signal intensity,ScNbp2,702
same,SPOT peptide array binding signal intensity,ScPex13,65.5
same,SPOT peptide array binding signal intensity,ScRvs167,80.7
same,SPOT peptide array binding signal intensity,ScSho1,2880
same,SPOT peptide array binding signal intensity,ScSla1-D1-D2,333
same,SPOT peptide array binding signal intensity,ScSla1-D3,122
same,SPOT peptide array binding signal intensity,SpAbp1-D1,68
same,SPOT peptide array binding signal intensity,SpBbc1,55
same,SPOT peptide array binding signal intensity,SpBzz1-D1,537
same,SPOT peptide array binding signal intensity,SpBzz1-D2,5
same,SPOT peptide array binding signal intensity,SpCyk3,55
same,SPOT peptide array binding signal intensity,SpHof1,183
same,SPOT peptide array binding signal intensity,SpHof1-2,78.2
same,SPOT peptide array binding signal intensity,SpHof1-3,760
same,SPOT peptide array binding signal intensity,SpHse1,664
same,SPOT peptide array binding signal intensity,SpLsb1,35.5
same,SPOT peptide array binding signal intensity,SpLsb4,100
same,SPOT peptide array binding signal intensity,SpMyo1,20.5
same,SPOT peptide array binding signal intensity,SpNbp2,1390
same,SPOT peptide array binding signal intensity,SpPex13,239
same,SPOT peptide array binding signal intensity,SpRvs167,39.2
same,SPOT peptide array binding signal intensity,SpSla1-D1-D2,6
same,SPOT peptide array binding signal intensity,SpSla1-D3,51.5
LTRRFPFLFPFDTRM,SPOT peptide array binding signal intensity,AgAbp1,4
same,SPOT peptide array binding signal intensity,AgBbc1,≤ 0
same,SPOT peptide array binding signal intensity,AgBem1-D1,47
same,SPOT peptide array binding signal intensity,AgBzz1-D1,13
same,SPOT peptide array binding signal intensity,AgBzz1-D2,27
same,SPOT peptide array binding signal intensity,AgCyk3,1
same,SPOT peptide array binding signal intensity,AgFus1,198
same,SPOT peptide array binding signal intensity,AgHof1,43.5
same,SPOT peptide array binding signal intensity,AgHse1,1430
same,SPOT peptide array binding signal intensity,AgLsb1,1.75
same,SPOT peptide array binding signal intensity,AgLsb4,18
same,SPOT peptide array binding signal intensity,AgMyo5,1.5
same,SPOT peptide array binding signal intensity,AgNbp2,36
same,SPOT peptide array binding signal intensity,AgRvs167,3.33
same,SPOT peptide array binding signal intensity,AgSho1,21
same,SPOT peptide array binding signal intensity,AgSla1-D1-D2,25.5
same,SPOT peptide array binding signal intensity,AgSla1-D3,4
same,SPOT peptide array binding signal intensity,CaAbp1-D1,573
same,SPOT peptide array binding signal intensity,CaAbp1-D2,155
same,SPOT peptide array binding signal intensity,CaBbc1,3.25
same,SPOT peptide array binding signal intensity,CaBem1-D1,7
same,SPOT peptide array binding signal intensity,CaBzz1-D1,40
same,SPOT peptide array binding signal intensity,CaBzz1-D2,12.5
same,SPOT peptide array binding signal intensity,CaCyk3,8
same,SPOT peptide array binding signal intensity,CaFus1,1040
same,SPOT peptide array binding signal intensity,CaHof1,0.5
same,SPOT peptide array binding signal intensity,CaHse1,83.5
same,SPOT peptide array binding signal intensity,CaLsb1,≤ 0
same,SPOT peptide array binding signal intensity,CaLsb4,9.5
same,SPOT peptide array binding signal intensity,CaMyo5,13.8
same,SPOT peptide array binding signal intensity,CaNbp2,249
same,SPOT peptide array binding signal intensity,CaRvs167,10.2
same,SPOT peptide array binding signal intensity,CaRvs167-3,43.2
same,SPOT peptide array binding signal intensity,CaSho1,892
same,SPOT peptide array binding signal intensity,CaSla1-D1-D2,30.5
same,SPOT peptide array binding signal intensity,CaSla1-D3,20
same,SPOT peptide array binding signal intensity,ScAbp1,39
same,SPOT peptide array binding signal intensity,ScBbc1,0.5
same,SPOT peptide array binding signal intensity,ScBem1-D1,14
same,SPOT peptide array binding signal intensity,ScBzz1-D1,10
same,SPOT peptide array binding signal intensity,ScBzz1-D2,10
same,SPOT peptide array binding signal intensity,ScCyk3,374
same,SPOT peptide array binding signal intensity,ScFus1,289
same,SPOT peptide array binding signal intensity,ScHof1,0.5
same,SPOT peptide array binding signal intensity,ScHse1,1600
same,SPOT peptide array binding signal intensity,ScLsb1,≤ 0
same,SPOT peptide array binding signal intensity,ScLsb2,≤ 0
same,SPOT peptide array binding signal intensity,ScLsb3,27.5
same,SPOT peptide array binding signal intensity,ScLsb4,≤ 0
same,SPOT peptide array binding signal intensity,ScMyo3,2.5
same,SPOT peptide array binding signal intensity,ScMyo5,1.5
same,SPOT peptide array binding signal intensity,ScNbp2,128
same,SPOT peptide array binding signal intensity,ScPex13,≤ 0
same,SPOT peptide array binding signal intensity,ScRvs167,14.3
same,SPOT peptide array binding signal intensity,ScSho1,335
same,SPOT peptide array binding signal intensity,ScSla1-D1-D2,7
same,SPOT peptide array binding signal intensity,ScSla1-D3,7.5
same,SPOT peptide array binding signal intensity,SpAbp1-D1,195
same,SPOT peptide array binding signal intensity,SpBbc1,≤ 0
same,SPOT peptide array binding signal intensity,SpBzz1-D1,53.5
